Only some compounds are listed: those with a hit (about 6.9% of all), similar ones and a draw of the others.
BAZ2B block – inhibitors of human BAZ2B bromodomain; AlphaScreen BAZ2B-H3K14Ac peptide displacement; Potency, µM (series often up to 114 µM), inactives show at the top dose activity change, negative = inhibition, most hits filed as inhibitors; 4.4% of 360,000 active; AID 504333; further: on the % scale 0 is the no-effect control and ±100 the full control effect; nearly all actives have a fitted effect of over 60% in size
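Inhibition is scored as reduced AlphaScreen emission. The BAZ2B/b-H3(5-23)K14Ac complex (50 nM each) in PBS pH 7.4, 0.01% Tween-20 meets compound (up to 110 uM) for 30 min at RT before bead addition.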
HP1b binding inh – blocks HP1-beta chromodomain binding to methylated histone tails; AlphaScreen HP1-beta / biotin-H3K9me3 peptide binding; 0.56% of 390,000 active; Potency, µM (titrated, usually from 114 µM), for the others: at the highest dose activity change, negative = inhibition, actives largely listed as inhibitors; AID 540317; P83916; further: nearly all actives have a fitted effect of over 70% in size
Target sequence (P83916 whole entry, looked up): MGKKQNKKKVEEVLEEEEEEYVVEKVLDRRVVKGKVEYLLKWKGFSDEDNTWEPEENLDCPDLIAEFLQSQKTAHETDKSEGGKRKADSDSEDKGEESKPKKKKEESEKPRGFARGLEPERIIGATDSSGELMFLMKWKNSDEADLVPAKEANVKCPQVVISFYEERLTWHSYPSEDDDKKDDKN
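AlphaScreen: HP1-beta (50 nM) preformed 30 min with biotin-H3(1-18)K9me3 peptide (50 nM) in PBS pH 7.4, 0.01% Tween-20. Compound added for 30 min at RT, then streptavidin donor/nickel chelate acceptor beads (10 ug/mL) for 30 min.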
JMJD2A Tudor – JMJD2A Tudor domain (human) inhibition. 4.4% of 390,000 active. AlphaScreen JMJD2A-Tudor / H3K4me3 peptide binding. O75164. Potency, µM (series often up to 114 µM), for the others: at the top dose activity change, negative = inhibition, most hits filed as inhibitors. AID 504339; further: on the % scale 0 is the no-effect control and ±100 the full control effect; nearly all actives have a fitted effect of over 50% in size
L3MBTL1 inh – inhibitors of human L3MBTL1; Q9Y468; AlphaScreen L3MBTL1–H3K9me1 peptide binding; Potency, µM (doses to about 57.1 µM), without a hit: at the highest dose activity, negative = inhibition, most hits filed as inhibitors; 0.66% of 230,000 active; AID 485360; further: on the % scale 0 is the no-effect control and ±100 the full control effect; nearly all actives have a fitted effect of over 60% in size
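L3MBTL1 (50 nM) pre-complexed 30 min with biotinylated H3(1-15)K9me1 peptide (75 nM), then compounds added for 30 min at room temperature; AlphaScreen streptavidin donor/nickel chelate acceptor beads (10 ug/mL final) read after 30 min dark incubation.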
VDR inh – blocks the human vitamin D receptor | P11473 | VDR-SRC2-3 peptide fluorescence polarization, 2 h | Potency, µM, for inactives: max response, negative = inhibition, actives largely listed as inhibitors | 0.93% of 400,000 active | AID 504847; further: on the % scale 0 is the no-effect control and ±100 the full control effect
Target sequence (P11473 whole entry, looked up): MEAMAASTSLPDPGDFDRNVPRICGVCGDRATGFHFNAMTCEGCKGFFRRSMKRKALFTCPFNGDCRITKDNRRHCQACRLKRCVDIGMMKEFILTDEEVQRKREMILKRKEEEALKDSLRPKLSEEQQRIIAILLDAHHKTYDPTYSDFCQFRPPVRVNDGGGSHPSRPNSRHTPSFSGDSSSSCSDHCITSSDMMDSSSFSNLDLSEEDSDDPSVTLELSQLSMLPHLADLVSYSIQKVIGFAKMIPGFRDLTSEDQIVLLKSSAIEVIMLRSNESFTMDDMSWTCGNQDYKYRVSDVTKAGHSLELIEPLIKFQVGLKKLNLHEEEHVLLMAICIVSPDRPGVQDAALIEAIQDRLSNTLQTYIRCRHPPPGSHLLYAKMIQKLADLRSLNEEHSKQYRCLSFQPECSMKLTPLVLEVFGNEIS
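FP read-out; VDR + SRC2-3 coactivator peptide; 23 nl compound by pintool; 2 h RT incubation; reagents held at 4 deg C, protected from light.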
PLK1 PBD inh – inhibitors of human PLK1 polo-box domain binding; 2.8% of 360,000 active; Potency, µM, for the others: max response, negative = inhibition, usual class: inhibitors; Plk1 PBD binding of FITC phosphopeptide, fluorescence polarization; P53350; further: series mostly up to about 57 µM; on the % scale 0 is the no-effect control and ±100 the full control effect; nearly all actives have a fitted effect of over 65% in size
The depositor's hits bear a star; ? = inconclusive; . = no result shown; [ ] = dose if it differs, or a comment. The call rests on the fitted dose curve; in most records, active means well fitted curve in the direction sought with a large enough effect; inconclusive means small, poorly fitted or top-dose-only effect, or another doubt; inactive means no such curve, though single readings can be large; an effect the other way counts as inactive or inconclusive. Potency means the concentration at half of the fitted maximal effect.

SMILES | BAZ2B block | HP1b binding inh | JMJD2A Tudor | L3MBTL1 inh | VDR inh | PLK1 PBD inh
Nc1nonc1-c1nc2ccccc2n1CC(=O)N/N=C/c1ccc(-c2cccc(C(=O)O)c2)o1 | 20µM* | 50.1µM* | 39.8µM* | ? | 10.2% | ?
Cc1cc(C(=O)OCC(=O)N2CCc3ccccc32)c(C)o1 | 9.8% | 18.1% | 10.6% | . | 13.3% | -2.5%
Cc1ccnc2nc(C(=O)Nc3nnc(CC(C)C)s3)nn12 | -35.2% | 17.3% | 44.7µM* | . | 17.2% | -12.9%
CCc1ccc(NC(=O)CCn2nc(-c3ccccc3OC)c3c(C)cc(C)nc32)cc1 | -15.5% | 25.0% | -18.8% | . | -1.5% | .
COc1ccc(OC)c(NC(=O)c2c(NCc3ccc(OC)c(OC)c3)sc3c2CCC(C)C3)c1 (stereo unspecified) | ? | ? | 50.1µM* | . | 0.9% | .
COc1c(Br)cc(Br)cc1/C=N/n1c(C)nnc1C | -4.3% | ? | 39.8µM* | . | ? | 26.7µM*
CC(=O)Nc1cccc(NC(=O)Cn2cnc3c(oc4ccccc43)c2=O)c1 | -24.4% | 0.4% | ? | . | 6.3% | .
Cn1c(CSc2nc3ccccc3s2)n[nH]c1=S | 9.8% | -26.7% | 31.6µM* | 4.2% | 25.3% | 29.9µM*
O=C(NCc1ccccc1F)c1sc2ncccc2c1-n1cccc1 | -34.0% | 13.2%[57 µM] | -24.3% | . | -6.0% | .
CS(=O)(=O)N1CCN(c2ccc(NC(=O)C(c3ccccc3)c3ccccc3)cc2)CC1 | 0.1% | 0.9% | -19.9% | -5.2% | -3.7% | -1.9%
Cc1cc(C)n(C(=O)/C(C#N)=N/Nc2cc(Cl)cc(Cl)c2)n1 | ? | -5.5% | -34.8% | 5.2% | -6.5% | -28.4%
CC(NC(=O)CSc1nc(-c2cccc(Cl)c2)nc2cc(=O)[nH]n12)c1nc2ccccc2n1C (stereo unspecified) | -8.4% | 13.5% | -8.4% | . | 4.1% | .
NCCC[C@@H](CC(=O)N[C@@H]1CCNC[C@H]1C(=O)N[C@H](CC(=O)N[C@@H](CCC(=O)O)CC(=O)O)Cc1ccccc1)NC(=O)C[C@H](Cc1ccccc1)NC(=O)[C@@H]1CNCC[C@H]1N | . | . | . | . | -12.7% | .
CCc1ccc(CN(C(=O)c2ccco2)C2CCS(=O)(=O)C2)cc1 (stereo unspecified) | 2.0% | 12.3% | 22.4µM* | . | -14.3% | -9.8%
Cc1ccc(S(=O)(=O)Nc2ccc(C(N)=O)cc2)cc1[N+](=O)[O-] | -5.7% | -7.4% | ? | 22.3% | ? | 15µM*
COc1ccc2c(Sc3ccc(C)cc3)c(C(=O)NCC(C)c3ccccc3)[nH]c2c1 (stereo unspecified) | -0.7% | 40.1% | -8.6% | . | 16.6% | .
Cc1cccc(CC(=O)NCCS(=O)(=O)N2CCN(c3cccc(Cl)c3)CC2)c1 | -3.3% | 29.1% | -11.5% | -11.0% | -2.0% | -2.1%
O=C(Nc1nnc(-c2ccco2)o1)c1cccc(N2C(=O)CCC2=O)c1 | 22.4µM* | -7.6% | 4.47µM* | 12.2% | -8.2% | -4.4%
CCC1CCCCN1C(=O)CSc1nc2ncccc2[nH]1 (stereo unspecified) | -26.7% | ? | 50.1µM* | . | ? | -2.1%
CC1=C(\C=C/C(C)=C/C=C\C(C)=C\C(=O)O)C(C)(C)CCC1 | . | . | . | . | 17.8µM* | .
O=C(CCc1nc2ccccc2c(=O)[nH]1)OCC(=O)N1CCc2ccccc21 | -15.5% | 22.8% | -1.4% | . | -6.8% | -0.6%
Cc1onc(-c2ccc(Cl)cc2Cl)c1-c1csc(COc2ccccc2)n1 | 39.8% | 79.7% | 107.0% | 39.4% | 4.3% | -5.4%
Cc1ccc(C(=O)C(c2ccccc2)N2Cc3ccccc3C2=N)cc1 (stereo unspecified) | 31.6µM* | ? | 28.2µM* | ? | -5.1% | -8.0%
O=C(OCC(=O)c1ccc(Cl)cc1Cl)c1ccccn1 | . | 28.2% | 39.8µM* | ? | -16.1% | -2.6%
COc1ccccc1NC(=O)NCc1ccccc1F | -1.6% | -5.0% | -8.9% | 3.2% | -12.3% | 33.6µM*
SMILES | BAZ2B block | HP1b binding inh | JMJD2A Tudor | L3MBTL1 inh | VDR inh | PLK1 PBD inh
CC(CC(=O)N1CCc2ccccc21)S(=O)(=O)c1ccc2c(c1)NC(=O)CO2 (stereo unspecified) | -1.2% | 7.5% | -35.9% | . | -9.2% | 26.7µM*
COc1cccc(CNC(=O)CCn2c(=O)c3cccn3c3ccc(F)cc32)c1OC | 2.1% | 35.5% | -19.1% | . | -7.0% | .
COc1ccc(-c2nnc(SCC(=O)Nc3ccc(C(C)=O)cc3)nc2-c2ccc(OC)cc2)cc1 | -26.5% | 13.8% | -5.8% | . | 11.0% | .
S=C1Cc2ccccc2N1 | -35.5% | ? | 79.4µM* | -9.5% | 2.24µM* | 11.9µM*
COc1ccccc1-c1nnc2sc(-c3cnccn3)nn12 | -37.6% | -2.0% | 50.1µM* | . | 12.9% | ?
N=C1/C(=C\c2coc3ccc(O)cc3c2=O)C(=O)N=C2SC=CN12 | ? | -17.9% | -35.2% | ? | 4.7% | 7.9%
C#CCOCCOCCOCCNc1nc(N2CCN(C(=O)[C@H](C(C)C)n3cc(CCO)nn3)CC2)nc(N2CCN(C(=O)[C@H]([C@@H](C)CC)n3cc(CCCCN)nn3)CC2)n1 | -34.1% | 28.5% | -26.8% | 2.8% | -0.3% | -14.5%
O=C(NC(=S)Nc1cc(S(=O)(=O)N2CCOCC2)ccc1O)c1ccco1 | -30.8% | ? | -23.4% | 5.8% | ? | 11.9µM*
CC(C)N1C(=O)c2ccccc2NC(=O)C1C(=O)NCc1cccc(C(F)(F)F)c1 (stereo unspecified) | . | . | . | . | . | 0.1%
Clc1ccc(OCCn2cnc(Cl)c2Cl)cc1 | ? | ? | -30.7% | -13.0% | 3.2% | -0.8%
Cc1ccc(/C=N/n2c(-c3ccccc3)n[nH]c2=S)cc1 | -28.2% | 31.3% | 79.4µM* | -8.5% | -17.0% | -15.1%
COCCCNC(=O)c1cc(-c2cccnc2)nc2ccc(S(=O)(=O)N3CCC(C)CC3)cc12 | 6.0% | 58.9% | -14.4% | . | 12.7% | .
c1ccc(SCCN2CCc3ccccc3C2)cc1 | 4.8% | -32.0% | 25.1µM* | 14.1% | 1.9% | -12.8%
OC(CN1CCCCC1)Cn1c2ccccc2c2ccccc21 (stereo unspecified) | 15.1% | 43.5% | 5.7% | . | -4.8% | -5.9%
C=C[C@H]1CCC=C2C(=O)CCC[C@@H]21 | . | . | . | . | -2.7% | .
O=C(NCCCN1CCOCC1)c1sc2cc([N+](=O)[O-])ccc2c1Cl | -31.8% | ? | 79.4µM* | -0.3% | ? | 1.06µM*
CC(=O)Cc1nsc(Nc2ccc(C)cc2)n1 | -18.6% | -17.5% | ? | 1.3% | ? | 26.7µM*
C#CCOCCOCCOCCNc1nc(N2CCN(C(=O)CCCCCCCCCCNC(=O)[C@H](CCCCN)n3cc(CCCC(=O)O)nn3)CC2)nc(N2CCN(C(=O)CCCCCCCCCCNC(=O)[C@H](CCCN=C(N)N)n3cc(C[C@@H](C)CC)nn3)CC2)n1 | 50.1µM* | -22.9% | 56.2µM* | -1.5% | 12.8% | -8.9%
C=C1CCN(C(Cc2ccccc2)C(=O)NCc2ccc(Cl)c(Cl)c2)S(=O)(=O)c2ccccc21 (stereo unspecified) | . | 30.2% | -9.0% | . | 8.6% | .
CCc1ccc(-c2nc(CN3CCCC(C(=O)NCc4ccccc4Cl)C3)c(C)o2)cc1 (stereo unspecified) | -34.1% | -11.3% | ? | . | -3.7% | .
COCCn1c(SCC(=O)Nc2cccc(S(N)(=O)=O)c2)nc2cc(Cl)ccc2c1=O | -3.4% | -16.8% | 20µM* | 9.2% | ? | 7.52µM*
COc1ccccc1N/C(N)=N/c1nc(CSc2ccc(C)cc2)cc(=O)[nH]1 | -28.3% | -12.2% | 79.4µM* | -2.6% | ? | ?

Screens as filed in PubChem.
